Reference: the supplement of paper PMC6555819

Assays:
Test in all cases: PBM binding z-score (relative to random genomic background probes); higher = stronger binding; sequences stand for … in GC…GCGATTGACAGCGTAGAATGAAGG
[1] = tested on: FXR:RXRa (NR concentration 270 nM, RXRa partner concentration 90 nM)
Summary of the method: (§1)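 Antibodies against each partner of ligand-free nuclear receptor dimers (one per run) detected binding on custom Agilent 4×180K protein-binding microarrays after 1 h incubation. The double-stranded probes had 34-nt variable regions carrying direct-repeat seeds, single-nucleotide variants, half-site ablations and random human genomic background sequences. Binding z-scores, from regression-normalized fluorescence, use the random background probes as reference.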

[2] = tested on: LXRa:RXRa (NR concentration 270 nM, RXRa partner concentration 90 nM)
Summary of the method: as §1

[3] = tested on: LXRa homodimer (NR concentration 270 nM)
Summary of the method: as §1

[4] = tested on: LXRb:RXRa (NR concentration 270 nM, RXRa partner concentration 90 nM)
Summary of the method: as §1

[5] = tested on: LXRb homodimer (NR concentration 270 nM)
Summary of the method: as §1

[6] = tested on: PPARa:RXRa (NR concentration 270 nM, RXRa partner concentration 90 nM)
Summary of the method: as §1

[7] = tested on: PPARg:RXRa (NR concentration 180 nM, RXRa partner concentration 90 nM)
Summary of the method: as §1

[8] = tested on: PPARg:RXRa 270nM:90nM, anti-RXR (NR concentration 270 nM, RXRa partner concentration 90 nM)
Summary of the method: as §1

[9] = tested on: PPARg:RXRa 30nM:10nM, anti-RXR (NR concentration 30 nM, RXRa partner concentration 10 nM)
Summary of the method: as §1

[10] = tested on: PPARg:RXRa 90nM:30nM, anti-RXR (NR concentration 90 nM, RXRa partner concentration 30 nM)
Summary of the method: as §1

[11] = tested on: PPARg:RXRa DBDmut IVT, anti-RXR (DBD mutation: RXRa K156A/R161A, NR concentration 270 nM, RXRa partner concentration 90 nM)
Summary of the method: as §1

[12] = tested on: PPARg:RXRa IVT, anti-PPARg (NR concentration 270 nM, RXRa partner concentration 90 nM)
Summary of the method: as §1

[13] = tested on: PPARg DBDmut:RXRa IVT, anti-PPARg (DBD mutation: PPARg1 K132A/R137A, NR concentration 270 nM, RXRa partner concentration 90 nM)
Summary of the method: as §1

[14] = tested on: PPARg DBDmut IVT, anti-PPARg (DBD mutation: PPARg1 K132A/R137A, NR concentration 270 nM)
Summary of the method: as §1

[15] = tested on: PPARg homodimer (NR concentration 180 nM)
Summary of the method: as §1

[16] = tested on: PXR:RXRa (NR concentration 270 nM, RXRa partner concentration 90 nM)
Summary of the method: as §1

[17] = tested on: PXR homodimer (NR concentration 270 nM)
Summary of the method: as §1

[18] = tested on: RARa:RXR (NR concentration 270 nM, RXRa partner concentration 90 nM)
Summary of the method: as §1

[19] = tested on: RARa homodimer (NR concentration 270 nM)
Summary of the method: as §1

[20] = tested on: RARb:RXRa (NR concentration 270 nM, RXRa partner concentration 90 nM)
Summary of the method: as §1

Sequence | PBM binding z-score [1] | PBM binding z-score [2] | PBM binding z-score [3] | PBM binding z-score [4] | PBM binding z-score [5] | PBM binding z-score [6] | PBM binding z-score [7] | PBM binding z-score [8] | PBM binding z-score [9] | PBM binding z-score [10] | PBM binding z-score [11] | PBM binding z-score [12] | PBM binding z-score [13] | PBM binding z-score [14] | PBM binding z-score [15] | PBM binding z-score [16] | PBM binding z-score [17] | PBM binding z-score [18] | PBM binding z-score [19] | PBM binding z-score [20]
TTTCGGAGGACACGAAAGGTCAGAGCTCGACATC | 3.67 | 4.36 | 4.05 | 3.47 | 0.13 | 3.77 | 1.9 | 2.77 | 0.718 | 1.71 | 0.372 | 2.08 | -0.0451 | 0.278 | 4.65 | 4.29 | 0.968 | 4.44 | 1.88 | 4.32
TCTATTAGATGAAGGGCAACCGACGAGTCCGTTT | 0.734 | 0.81 | -0.159 | 0.733 | 0.205 | 0.841 | 0.575 | 2.01 | 3.7 | 2.93 | 2.54 | 0.861 | 0.95 | 0.278 | 0.308 | 0.796 | 1.11 | 0.642 | 0.636 | 1.47
CTCGAAAGGTCGTGCTCAGGTGAGTATTCCAAAC | 5.42 | 3.85 | 0.158 | 3.32 | 0.259 | 4.52 | 2.26 | 3.47 | 0.582 | 1.86 | 0.897 | 1.51 | 0.28 | 0.396 | 1.7 | 3.33 | 0.16 | 4.06 | 0.262 | 3.76
AGTCAAAGTTCAGGACGAGGTAACGTAAAGCACG | 3.82 | 3.74 | 0.999 | 1.93 | 0.286 | 3.46 | 4.47 | 4.95 | 2.17 | 3.94 | -0.443 | 2.06 | 0.129 | 0.321 | 1.91 | 2.94 | 0.827 | 2.8 | 0.702 | 4.26
TCGCGTAGGTTAGGGGCATTCAGAATGGCGTCGA | 0.432 | 0.41 | -0.522 | 0.996 | 0.176 | 1.04 | -0.162 | 1.01 | 1.38 | 1.41 | 0.918 | -0.148 | -0.436 | -0.621 | -0.168 | 0.489 | 0.0303 | 0.615 | -0.246 | 1.18
TCATATACGTAAATGCTAGGTGAAAGTCCGATCT | 0.742 | 0.449 | 0.327 | 0.861 | 0.278 | 0.771 | 0.633 | 2.14 | 3.51 | 2.66 | 2.16 | 0.926 | 0.89 | 1.72 | 0.664 | 0.565 | 0.25 | 0.743 | 0.987 | 0.357
AACTCTAGGTAACCAAGTTCAGTGAATGCCGAAC | 0.211 | 0.537 | 0.474 | 0.24 | 0.213 | 0.878 | 0.528 | 0.367 | -0.222 | 0.0109 | 3.59 | 2.39 | -0.137 | 0.215 | 0.0478 | 1.69 | 1.29 | 0.617 | 0.354 | 0.858
TCTTGTAGATCAAGCAGGTTAATAAAGCCTGAGT | 0.189 | 0.118 | -0.263 | 0.262 | -0.449 | 0.639 | -0.267 | 0.922 | 2.43 | 1.6 | 1.48 | 0.498 | -0.163 | 0.466 | 0.27 | 0.447 | 0.326 | 0.406 | 0.125 | -0.0389
CTCGAAAGGTCGGTAGAGGTGAGTATACGGATAA | 2.48 | 2.01 | 0.0371 | 1.32 | -0.315 | 2.86 | 1.02 | 1.75 | 0.538 | 0.994 | -0.427 | 1.32 | -0.234 | 0.272 | 1.1 | 2.69 | 0.0204 | 2.63 | 0.416 | 3.13
GCTATTAGTTGAAAGGGCAATCGAATGATTCTCG | 0.568 | 0.562 | 0.189 | 0.633 | -0.254 | 2.34 | 2.44 | 4.24 | 2.01 | 4.26 | 0.456 | 1 | -0.234 | 0.628 | 1.15 | 0.658 | 0.0729 | 1.25 | 0.589 | 1.74
CCTAGTTGGTCCGGAGGTCACACACCGGATATGA | 3.5 | 3.34 | 2.47 | 3.37 | 0.577 | 3.61 | 2.4 | 3.54 | 1.51 | 3.05 | 0.0727 | 1.77 | -0.285 | 0.613 | 2.74 | 4.13 | 1.54 | 4.43 | 1.45 | 3.47
ATACCAAGGTGGTCGTGAGGTCGTTGATACTAAC | 1.49 | 0.821 | 0.382 | 1.05 | -0.378 | 1.21 | 0.268 | 0.0614 | -0.274 | -0.258 | -0.434 | 0.335 | 0.113 | 0.0753 | 0.722 | 2.61 | 1.69 | 1.99 | 0.748 | 1.08
AGAAAGAGGTTATACGTAGATCAGGGAAGAAAGT | 3.01 | 2.51 | 0.203 | 2.19 | 0.538 | 3.37 | 1.84 | 1.7 | 0.807 | 1.23 | 1.97 | 1.35 | 0.646 | 0.799 | 0.915 | 1.54 | 0.627 | 2.07 | 1.16 | 2.08
